About 18,000 (9%) of roughly 200,000 compounds were called active. The entries come from a sample that favours actives as a whole. Values without a mark were called inactive. No stated cut-off is given here; in the data, active means inhibition above about 50%; inactive means the rest.
Experiment: antileishmanial activity against promastigotes – primary screen (AID 1063);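 further: promastigotes grown with compound for 44 hours at 28 °C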
Details: Leishmania major promastigotes, resazurin fluorescence viability; at 10 µM; active compounds read high

Row | Compound | inhibition
1 | CC(=O)Nc1ccc(NC(=S)NC(=O)/C=C/c2ccccc2)cc1 | -1.29%
2 | CCOC(=O)C1=C(C)Nc2sc(C(=O)c3ccc(Br)cc3)c(N)c2C1c1ccc(C(=O)OC)cc1 (stereo not given) | 94.8% (active)
3 | CCN(c1ccccc1)S(=O)(=O)c1ccc(NC(=O)C(C)(C)C)cc1 | 0.65%
4 | O=c1[nH]oc(O)c1-c1ncc(C(F)(F)F)cc1Cl | -7.85%
5 | O=C1CN(C(=O)CN2C(=O)NC3(CCCCC3)C2=O)c2ccccc2N1 | -5.28%
6 | O=C(CC(=O)Nc1ccc(Cl)c(Cl)c1)N/N=C/c1ccc(O)cc1 | 59.3% (active)
7 | C=CCN(Cc1nc(-c2cc(OC)c3c(c2)OCO3)oc1C)C1CCS(=O)(=O)C1 (stereo not given) | 64.6% (active)
8 | COc1cc(OC)cc(C(=O)NCC(=O)OCc2csc(-c3ccccc3)n2)c1 | 34.9%
9 | O=C(Nc1nnc(C2CC2)s1)C1=NN(C2CCS(=O)(=O)C2)C(=O)CC1 (stereo not given) | -3.9%
10 | COc1cccc(NC(=O)c2ccc(S(=O)(=O)N(C)C)cc2)c1 | -7.02%
11 | Cc1nn(Cc2ccccc2)c(C)c1C(=O)NCCN1C(=O)S/C(=C\c2ccc(F)cc2)C1=O | -6.47%
12 | C/C(=N\NC(=S)NCc1ccccc1)C1CCCCC1 | 89.9% (active)
13 | Nc1ccc(S(=O)(=O)Nc2nccc(/C=C/c3ccc(Br)s3)n2)cc1 | 1.78%
14 | COc1ccc(C(=O)CSc2nc(C)cc(C)n2)cc1[N+](=O)[O-] | 16%
15 | Cc1ccc(NC(=S)N(CCN(C)C)Cc2cccs2)cc1C | 23.8%
16 | Cc1[nH]c2ccccc2c1C(=O)COC(=O)C(C)C | -4.11%
17 | Cc1cc(NS(=O)(=O)c2ccc(NC(=O)c3cccc(OC(F)F)c3)cc2)nc(C)n1 | -1.79%
18 | COc1ccccc1-c1nnc(NC(=O)c2cccc(N3C(=O)CCC3=O)c2)o1 | -4.87%
19 | N#CC1(C#N)C(C(=O)C23CC4CC(CC(C4)C2)C3)C12CCOCC2 (stereo not given) | 4.33%
20 | O=C(NNC(=S)NCc1ccco1)C(c1ccccc1)c1ccccc1 | 45.2%
21 | COc1cc(OC)c(C(=O)Nc2ccccc2-c2ccccc2)cc1OC | 82.5% (active)
22 | CCOC(=O)c1cc(-c2ccc(F)cc2)n(CC(=O)NCc2ccccn2)c1C | 3.59%
23 | c1ccc2cc3c(NCCN4CCOCC4)ccnc3cc2c1 | 100% (active)
24 | CN1CCC(=NNC(=O)CN(c2cccc(Cl)c2)S(C)(=O)=O)CC1 | -4.77%

Row | Compound | inhibition
25 | CCC(=O)c1ccc(OCC(O)CN2C(=O)NC(C)(C)C2=O)cc1 (stereo not given) | -2.21%
26 | O=C(C[n+]1ccccc1)N/N=C/c1ccc(O)cc1 | -6.86%
27 | COc1cc(CN2CC(C)CC(C)C2)cc([N+](=O)[O-])c1O (stereo not given) | 16.2%
28 | CCOC(=O)c1sc2nc(C)nc(Nc3ccc(OC)c(OC)c3)c2c1C | -0.22%
29 | O=C(CN1C(=O)CC(c2ccccc2)S(=O)(=O)c2ccccc21)NC1CCCC1 (stereo not given) | 5.62%
30 | Cn1cnnc1SCC(=O)Nc1ccc(N2CCOCC2)cc1 | -5.65%
31 | O=C(CN1CCN(C(=O)c2cccc(F)c2)CC1)Nc1ccccc1F | -5.19%
32 | CC1(C)CC(=O)c2cnc3nc4ccccc4n3c2C1 | 0.4%
33 | CCN(C(=O)c1ccc(Br)cc1)c1ccccc1 | 3.92%
34 | O=C(O)c1ccc(N/N=C/c2cn(-c3ccccc3)nc2-c2cccs2)cc1 | 46.2%
35 | COc1ccc(NC(=O)N2CCC(Cc3ccccc3)CC2)cc1 | -0.62%
36 | N#Cc1ccc(N2Cc3ccccc3/C2=N/C(=O)Nc2ccc(Cl)cc2)cc1 | 71.6% (active)
37 | COc1ccc(-c2nnc(SC(C)C#N)o2)cc1 (stereo not given) | -3.1%
38 | COc1cc(C(=O)N[C@@H](C)C(=O)NCc2ccco2)cc(OC)c1OC | -6.03%
39 | CC(=O)N/N=C/c1cc2c(cc1[N+](=O)[O-])OCO2 | -2.52%
40 | CC1(C)NC(=O)N(CCOc2cccc(Oc3ccccc3)c2)C1=O | -11.3%
41 | CC(C)C1Nc2c(C(=O)O)cccc2C(Nc2ccccc2C(=O)O)C1(C)C (stereo not given) | 0.14%
42 | O=C(NNC1=NCCC1)c1cccc(S(=O)(=O)N2CCCCC2)c1 | -5.29%
43 | CCC(=O)OCCNc1nc(-c2ccccc2)nc2ccccc12 | 88.4% (active)
44 | CCOC(=O)Cc1csc(NC(=O)C(C)(C)C)n1 | -0.74%
45 | COC(=O)Cn1c2ccc(C)cc2c2nc(C)sc21 | -6.29%
46 | CC(C)=C1SC(N2CCN(c3cccc(C)c3)CC2)=NC1=O | 1.42%
47 | O=c1[nH]n2c(-c3ccccc3)nc(O)c2c2ccccc12 | -6.91%
48 | COc1cccc(NC(=S)NCc2ccccn2)c1 | -4.83%

Row | Compound | inhibition
49 | Cc1ccc(-c2csc(N(Cc3ccco3)C(=O)c3cccs3)n2)cc1 | 100% (active)
50 | CCOC(=O)CSC1=N/C(=C/c2ccc(-n3cncn3)cc2)C(=O)N1C(C)=O | 8.27%
51 | Cn1c(-c2sc3cc(C(F)(F)F)cnc3c2-c2ccccc2)n[nH]c1=S | 84.1% (active)
52 | O=C(NCc1ccco1)c1ccc(NS(=O)(=O)c2cccc([N+](=O)[O-])c2)cc1 | -9.32%
53 | O=C(OCC(=O)N1CCOCC1)c1ccc(N2CCOCC2)c([N+](=O)[O-])c1 | 0.36%
54 | CCNC(=O)c1ccc(OCC(=O)Nc2ccc(F)cc2)c(OC)c1 | 0.66%
55 | Cc1ccc(N(NC(=O)C(C)(C)O)C(=O)c2ccccc2)cc1C | -3.54%
56 | NS(=O)(=O)c1ccc(NC(=O)COC(=O)c2ccco2)cc1 | 0.53%
57 | Fc1cc(F)c2nc(Nc3nc4c(F)cccc4s3)sc2c1 | 64.3% (active)
58 | Cc1cc(C)c(C#N)c(SCc2[nH]nc3c2C(c2ccccc2)C(C#N)=C(N)O3)n1 (stereo not given) | 8.99%
59 | COc1cccc(/C=C2\SC(=N)N(c3ccc(F)cc3)C2=O)c1 | 5.76%
60 | Cc1ccc(F)cc1NC(=O)c1ccc2c(c1)OCO2 | -6.66%
61 | COc1cc(S(=O)(=O)N2CCOCC2)ccc1NC(=O)COc1ccc(N(C)S(=O)(=O)c2ccc(C)cc2)cc1 | 94% (active)
62 | CCN(c1ccc2c(c1)OCO2)S(=O)(=O)c1cc(Br)cc2c1N(C(=O)C1CC1)CC2 | 57% (active)
63 | Oc1ccccc1/C=N/n1c(-c2cccs2)n[nH]c1=S | -8.08%
64 | CCCCCOC(=O)NCCOC(=O)Nc1ccc(C(=O)OCC)cc1 | 59.2% (active)
65 | CCCn1nc(C(=O)Nc2ccc3nc(C)sc3c2)c2ccccc2c1=O | 80.4% (active)
66 | O=C1CC(N2CCN(c3ccc(F)cc3)CC2)C(=O)N1c1ccccc1 (stereo not given) | -0.81%
67 | COc1cccc(-c2nnc(NC(=O)c3ccc(S(=O)(=O)N(CC(C)C)CC(C)C)cc3)o2)c1 | 100% (active)
68 | Cc1cccc(C2=N/C(=C/c3cccs3)C(=O)O2)c1 | 1.4%
69 | COc1ccc(C)cc1NC(=O)CSc1nnc(CC(=O)Nc2ccccc2F)n1C | -0.88%
70 | CCOc1ccc(NC(=O)CC2C(=O)N(c3ccccc3)C(=O)N2CCOC)cc1 (stereo not given) | -1.57%
71 | CS(=O)(=O)n1nc(-c2ccccc2)nc1NCc1ccco1 | -5.02%
72 | CCOc1ccc(NC(=O)CCS(=O)(=O)c2ccc3c(c2)CCCN3C(=O)CC)cc1 | 62.8% (active)

Row | Compound | inhibition
73 | CCCNC(=O)CN(Cc1ccccc1F)S(=O)(=O)c1ccc(C)cc1 | 100% (active)
74 | Cc1ccc(C(=O)NNC(=O)c2cccs2)cc1 | 5.96%
75 | O=C(CSc1nc2[nH]ncc2c(=O)n1-c1ccccc1)N1CCCc2ccccc21 | 15.2%
76 | CCOC(=O)c1sc(C)c2c1NC(C)(c1cccc3ccccc13)NC2=O (stereo not given) | 97.3% (active)
77 | Cc1ccc(S(=O)(=O)c2c(N)n(C)c3nc4ccccc4nc23)cc1 | 99.1% (active)
78 | CC(C)(C)n1nnnc1C(c1ccc(F)cc1)N1CCN(Cc2ccc3c(c2)OCO3)CC1 (stereo not given) | 48.1%
79 | CCCCCCCCCOC1OC(CO)C(O)C(O)C1NC(C)=O (stereo not given) | 16.4%
80 | O=C(Nc1ccccc1Cl)c1ccc2nsnc2c1 | -3.57%
81 | Cc1ccc(NC(=O)NNC(=O)c2sccc2-n2cccc2)cc1 | -8.12%
82 | CCCC(=O)NC(=S)Nc1ccc(CN2CCOCC2)cc1 | 5.07%
83 | C=CCn1c(SCc2cc(C(=O)OC)c(C)o2)nnc1-c1ccncc1 | -5.9%
84 | O=C(NN1C(=O)C2C3C=CC(O3)C2C1=O)c1ccccc1 (stereo not given) | -9.99%
85 | O=C(CSc1nnc(-c2ccncc2)o1)NCc1ccc(Cl)cc1 | -6.74%
86 | COc1ccc(CCn2ccc(O)c(Cc3ccc(Cl)cc3Cl)c2=O)cc1OC | 7.61%
87 | COC(=O)Cc1ccc(NC(=S)NCc2ccco2)cc1 | -3.07%
88 | COc1cc(CNC2CCCC2)c(Br)cc1OCc1ccccc1 | 35.4%
89 | COc1ccccc1CNC(=O)C1Cc2ccccc2C(=O)O1 (stereo not given) | -1.31%
90 | O=[N+]([O-])c1cccc(-c2nnc3c4ccccc4c4ccccc4n23)c1 | 22%
91 | O=C(COC(=O)c1ccc(F)cc1)Nc1nc2ccc([N+](=O)[O-])cc2s1 | -3.1%
92 | CCn1cc(-c2cc(C(=O)O)on2)c(C)n1 | -3.4%
93 | Cc1cc(-c2nnc(CCC(=O)NC(c3ccccc3)c3ccccc3)o2)no1 | 5.43%
94 | CCOC(=O)Cc1csc(NC(=O)COc2ccc3c(C)cc(=O)oc3c2)n1 | 13.5%
95 | O=C(NCc1ccco1)c1nn2cccnc2c1Cl | -2.79%

From PubChem BioAssay AID1063 (University of Pittsburgh Molecular Library Screening Center, 2008)
